Screens deposited in PubChem BioAssay by Broad Institute.
Rows were chosen to be rich in hits. Some 6.7% of all compounds tested hit in one or more screens of this group.
T cruzi growth-1 = inhibitors of T. cruzi proliferation | T. cruzi beta-gal in NIH3T3, GalScreen luminescence, 90 h | inhibition, % at 8.34 µM | 77,000 tested, 5.9% active;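 active = mean inhibition above about 93%, with at least 55% of replicates each passing it, limit read from the data, passing the limit was not always enough; inconclusive = only one of those two conditions holds; inactive = neither condition holds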
Pf Dd2 inh = inhibitors of Plasmodium falciparum Dd2 growth; AID 1159554; P. falciparum Dd2 growth, SYBR Green, 72 h; active compounds read low; activity change, % at 10 µM; 94,000 tested, 2.3% active; in the data active = activity change below about -80%; inconclusive = no clear call, values can overlap the other calls
C diff growth = C. difficile growth inhibition; Clostridium difficile clinical isolate growth, OD600, 24 h; active compounds read low; growth activity, negative = inhibition, % at 16 µg/mL (by protocol); 86,000 tested, 0.25% active;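 active = mean growth activity at or below -80% and every replicate also at or below -80%; inconclusive = mean at or below -80% but some replicate above -80%; inactive = mean growth activity above -80%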
T cruzi growth-2 = blocks T. cruzi growth in NIH3T3 host cells; AID 651739; inhibition, % at 8.35 µM; 5,600 tested, 72% active; shares compounds with T cruzi growth-1; T. cruzi beta-gal in NIH3T3, GalScreen luminescence, 90 h;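 active = mean replicate inhibition above about 95% and at least 55% of replicates individually reaching it, limit read from the data; inconclusive = only one of the two criteria is met; inactive = neither criterion is met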
T cruzi growth-3 = blocks T. cruzi growth in NIH3T3 host cells; T. cruzi beta-gal in NIH3T3, GalScreen luminescence, 90 h; AID 651740; inhibition, % at 2.09 µM; shares compounds with T cruzi growth-1; 5,600 tested, 21% active;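 active = mean inhibition above about 95%, with at least 55% of replicates also reaching it, limit read from the data; inconclusive = meets just one of the two conditions; inactive = meets neither condition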
3T3 cytotox = kills mouse NIH/3T3 fibroblasts | shares compounds with T cruzi growth-1 | NIH/3T3 viability, CellTiter-Glo ATP luminescence, 90 h | cytotoxicity (signal decrease), % at 8.35 µM | 5,600 tested, 14% active | AID 651742;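 active = mean signal decrease across replicates above about 35% based on untreated-well scatter, with enough replicates individually passing, limit read from the data; inconclusive = no rule stated though some were filed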
NIH3T3 tox 2 = kills mouse NIH/3T3 fibroblasts; shares compounds with T cruzi growth-1; NIH/3T3 viability, CellTiter-Glo ATP luminescence, 90 h; inhibition, % at 24.9 µM; 5,600 tested, 56% active; AID 651744;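 active = mean loss of cell viability signal at or above a set limit, and enough replicates individually reaching it; inconclusive = meets only the mean limit or only the replicate share; inactive = meets neither condition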
Large screens that a line does not name were inactive (follow-up assays come after a bar, where shown).

C[C@H](CO)N1C[C@H](C)[C@@H](CN(C)Cc2ccc(C(F)(F)F)cc2)Oc2ccc(NC(=O)C3CC3)cc2CC1=O	T cruzi growth-1 102.5 | T cruzi growth-2 105.2 | T cruzi growth-3 99.4 | 3T3 cytotox inactive | NIH3T3 tox 2 inactive
CN1c2ccc(C#Cc3ccc(F)cc3)cc2[C@H]2[C@H](CCN2S(=O)(=O)c2ccccc2F)[C@@H]1CO	none
CN1C(=O)c2cc(NC(=O)c3ccccc3Cl)ccc2OC[C@H]2O[C@H](CC(=O)O)CC[C@@H]21	none
COc1ccc(S(=O)(=O)N2CCCCN3[C@H](CO)[C@H](c4ccc(C5=CCCC5)cc4)[C@H]3C2)cc1	none
CN1C(=O)c2cc(NC(=O)Cc3cccs3)ccc2OC[C@@H]2O[C@@H](CC(=O)N[C@@H]3CCN(Cc4ccccc4)C3)CC[C@@H]21	none (no result: Pf Dd2 inh)
Cc1ccc(-c2ccc([C@@H]3[C@H](CO)N4CCCCN(C(=O)Nc5ccccc5)C[C@@H]34)cc2)cc1	T cruzi growth-1 inconclusive, C diff growth -92 | T cruzi growth-2 105 | T cruzi growth-3 106 | 3T3 cytotox 120 | NIH3T3 tox 2 105
CC(C)NC(=O)N(C)C[C@H]1Oc2cc(C#Cc3ccc(F)cc3)ccc2S(=O)(=O)N([C@@H](C)CO)C[C@H]1C	T cruzi growth-1 107 | T cruzi growth-2 105 | T cruzi growth-3 inactive | 3T3 cytotox inactive | NIH3T3 tox 2 inactive
COc1ccc(S(=O)(=O)Nc2cccc3c2O[C@@H](CN(C)S(=O)(=O)c2ccc(OC)cc2)[C@H](C)CN([C@@H](C)CO)C3=O)cc1	none (no result: T cruzi growth-1)
COc1cccc(-c2ccc([C@@H]3[C@@H](CO)N4CCCCN(S(=O)(=O)c5cccs5)C[C@H]34)cc2)c1	none
COc1ccc(S(=O)(=O)N(C)C[C@H]2OCCCC[C@H](C)Oc3ccc(NC(=O)Nc4cccc5ccccc45)cc3C(=O)N([C@H](C)CO)C[C@@H]2C)cc1	none
C[C@@H]1CN([C@H](C)CO)C(=O)c2cc(NC(=O)c3ccncc3)ccc2O[C@@H]1CN(C)Cc1ccc(C(=O)Nc2ccccc2N)cc1	none (no result: C diff growth)
C[C@@H]1CN([C@H](C)CO)C(=O)c2cccc(NC(=O)Nc3ccc4c(c3)OCO4)c2O[C@H]1CN(C)Cc1ccc(Cl)c(Cl)c1	T cruzi growth-1 inconclusive (no result: C diff growth) | T cruzi growth-2 101 | T cruzi growth-3 inactive | 3T3 cytotox inactive | NIH3T3 tox 2 25
C[C@@H]1CCCCO[C@H](CN(C)Cc2ccc(C(F)(F)F)cc2)[C@@H](C)CN([C@@H](C)CO)C(=O)c2cc(NS(=O)(=O)c3cccs3)ccc2O1	T cruzi growth-1 112 | T cruzi growth-2 inactive | T cruzi growth-3 112 | 3T3 cytotox inactive | NIH3T3 tox 2 106
COc1ccc(S(=O)(=O)Nc2ccc3c(c2)C(=O)N([C@H](C)CO)C[C@H](C)[C@H](CN(C)Cc2ccncc2)OCCCC[C@@H](C)O3)cc1	none
C[C@H](CO)N1C[C@H](C)[C@H](CN(C)S(=O)(=O)c2ccccc2F)Oc2cc(C#Cc3ccccc3)ccc2S1(=O)=O	T cruzi growth-1 125 | T cruzi growth-2 110 | T cruzi growth-3 inactive | 3T3 cytotox inactive | NIH3T3 tox 2 inactive
CN1C(=O)c2cc(NC(=O)c3ccc(Cl)cc3)ccc2OC[C@H]2O[C@H](CC(=O)NCc3cccc(F)c3)CC[C@H]21	T cruzi growth-1 101 | T cruzi growth-2 inactive | T cruzi growth-3 inactive | 3T3 cytotox inactive | NIH3T3 tox 2 inactive
C[C@H]1CN([C@@H](C)CO)C(=O)c2cc(NC(=O)Nc3ccc4c(c3)OCO4)ccc2O[C@H]1CN(C)Cc1ccc(Cl)c(Cl)c1	none (no result: C diff growth)
C[C@@H]1CCCCO[C@@H](CN(C)S(=O)(=O)c2ccccc2)[C@@H](C)CN([C@@H](C)CO)C(=O)c2cc(NS(=O)(=O)c3ccc(F)cc3)ccc2O1	none
C[C@@H]1CN([C@H](C)CO)S(=O)(=O)c2ccc(C#CC3CC3)cc2O[C@@H]1CN(C)Cc1cncnc1	none (no result: C diff growth)
C[C@@H]1CCCCO[C@@H](CN(C)S(=O)(=O)c2cccs2)[C@H](C)CN([C@H](C)CO)C(=O)c2cc(N(C)C)ccc2O1	none
